# Bioassay records deposited in PubChem BioAssay by National Center for Advancing Translational Sciences (NCATS).
# ClpP mod – qHTS Assay for Activators of ClpP; ATP-dependent Clp protease proteolytic subunit (Bacillus subtilis (strain 168)), P80244; purified B. subtilis ClpP, FRET peptide cleavage, 20 min; Potency, µM (titrated, usually from 57.5 µM); 340,000 compounds, 1.9% hits; AID 651965, 2013; active means well fitted falling curve with a large enough effect; inconclusive means small, poorly fitted or top-dose-only effect; inactive means no such curve, though single readings can be large or run the other way; further: the source files actives as falling curves though it sought activators and does not explain the sign; nearly all actives have a fitted effect of over 65% in size
#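 Purified B. subtilis ClpP, 10 microg/mL final in Tris/HCl pH8 with KCl, BSA, glycerol and Tween-20, cleaved an Abz/nitrotyrosine-quenched decapeptide. Fluorescence (ex 320, em 430) was read at 0 and 20 min at room temperature. Delta was normalized to 5.8 microM ADEP and DMSO/no-enzyme controls.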
# GALK inhibitor – galactokinase (human) inhibition. Purified GALK, Kinase-Glo residual ATP luminescence. Potency, µM (top dose mostly 57.5 µM), most hits filed as inhibitors. 270,000 compounds, 0.007% hits
#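 Kinase-Glo Plus luminescence measured ATP left after a 1 h room-temperature reaction. The reaction used 5 nM GALK, 100 uM galactose and 35 uM ATP at pH 8.0 (20 mM HEPES, 5 mM MgCl2, 60 mM NaCl, 1 mM DTT, 0.01% BSA).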
# Eya2 phos inh – Eya2 (human) phosphatase inhibition. recombinant Eya2, OMFP fluorescence dephosphorylation (OMFP is methylfluorescein phosphate). Potency, µM (doses to about 76.9 µM), usual class: inhibitors. AID 488837. 330,000 compounds, 0.006% hits
#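 Eya2 (0.2 uM) preincubated 10 min at ambient with compound, then OMFP substrate added at 50 uM; 10 min reaction in 50 mM HEPES pH 7.5, 50 mM NaCl, 5 uM MgCl2, 0.05% BSA, 1 mM DTT. Fluorescence read at Ex 485/Em 525 nm.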
# USP2a block – USP2a (human) protease inhibition; O75604; USP2 core, Ub-CHOP2 coupled fluorogenic reporter, 485/531; Potency, µM (doses to about 38.3 µM), hits mostly inhibitors; 330,000 compounds, 0.01% hits; AID 463254
# Target sequence (O75604 whole entry, looked up): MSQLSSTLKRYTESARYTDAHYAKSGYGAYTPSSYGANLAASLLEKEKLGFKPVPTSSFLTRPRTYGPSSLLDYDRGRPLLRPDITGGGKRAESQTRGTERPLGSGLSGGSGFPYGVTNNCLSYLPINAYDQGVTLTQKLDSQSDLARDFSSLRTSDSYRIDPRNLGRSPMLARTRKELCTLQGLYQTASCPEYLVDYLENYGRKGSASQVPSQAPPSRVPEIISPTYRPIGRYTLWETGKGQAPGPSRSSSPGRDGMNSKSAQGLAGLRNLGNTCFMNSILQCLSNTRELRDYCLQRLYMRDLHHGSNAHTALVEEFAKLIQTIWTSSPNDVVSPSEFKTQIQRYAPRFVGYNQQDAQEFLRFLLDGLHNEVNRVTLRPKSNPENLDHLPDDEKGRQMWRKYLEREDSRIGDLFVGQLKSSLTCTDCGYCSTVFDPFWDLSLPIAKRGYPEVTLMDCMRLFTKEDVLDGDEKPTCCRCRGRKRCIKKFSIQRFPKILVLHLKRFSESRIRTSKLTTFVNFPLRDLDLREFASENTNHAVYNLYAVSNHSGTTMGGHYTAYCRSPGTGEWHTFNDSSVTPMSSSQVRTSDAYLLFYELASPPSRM
#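 Deubiquitinase activity read as fluorescence (485/531 nm) after Ub-CHOP2 cleavage activates the enterokinase reporter on its substrate; USP2 core 10nM, Ub-CHOP2 and substrate 25nM each, 30min compound preincubation then 60min RT; data normalized to NEM, curves fitted.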
# ClpP inh valid – validation of B. subtilis ClpP protease hits (inhibitors); shares compounds with ClpP mod; purified B. subtilis ClpP, FRET-FV substrate cleavage, 20 min; Potency, µM (titrated, usually from 57.5 µM), usual class: inhibitors; 470 compounds, 40% hits; further: nearly all actives have a fitted effect of over 70% in size
# A number is an active result; i = inactive; ? = inconclusive; nt = not tested or not shown; [ ] = another dose, or the depositor's remark. The sample as a whole holds a higher share of hits than the screen did. Unless noted, the call rests on the fitted dose curve; in most records, active means well fitted curve in the direction sought with a large enough effect; inconclusive means small, poorly fitted or top-dose-only effect, or another doubt; inactive means no such curve, though single readings can be large; an effect the other way counts as inactive or inconclusive.
SMILES,ClpP mod,GALK inhibitor,Eya2 phos inh,USP2a block,ClpP inh valid
Cn1c(=O)c2c(-c3ccc(Cl)cc3)n(Cc3ccc(Cl)cc3)cc2n(C)c1=O,10µM,nt,nt,nt,39µM
CCNc1ccc(C(=O)OCC(=O)N2CCCC2)cc1[N+](=O)[O-],i,i,i,i,i
O=C(CNC(=O)c1cccc(F)c1)NC1CC1,3.5µM,nt,i,i,i
Cc1ccc(-c2nnc(-c3ccc(NC(=O)Cc4cccs4)cc3)o2)cc1,3.5µM,i,i,i,?
CCCCCc1cc(=O)oc2c(C(CCN3CCCC3)c3ccc(N(C)C)cc3)c(OC)cc(OC)c12 (stereo not given),i,i,i,i,i
Cc1cc(N2CCN(c3ccccc3)CC2)n2cc(-c3ccccc3)nc2n1,?,i,i,i,nt
O=C(NCc1cccc(F)c1)c1ccc(NC(=O)c2nsc3ccccc23)cc1,i,nt,nt,nt,?
O=C(NC(=S)Nc1ccc(F)c([N+](=O)[O-])c1)c1ccccc1F,nt,i,i,i,nt
c1cncc(-c2nnc(-c3cccs3)o2)c1,8.9µM,i,i,i,19µM
COc1ccc(C(=O)Nc2ccc(N3CCN(c4ccc(OC)cc4)CC3)c(C#N)c2)cc1,i,i,i,i,nt
COCC(=O)Nc1ccccc1-c1ccccc1,i,i,i,i,nt
COc1cc2c(=O)n(CC3CCCO3)c(=O)n(CC(=O)Nc3ccc(F)cc3F)c2cc1OC (stereo not given),i,i,i,i,nt
CC1=C(C(=O)NC(C)c2ccccc2)C2(CCC(C)CC2)OC1=O (stereo not given),i,nt,i,i,nt
CCN1C(C(=O)c2ccccc2)=C(OC(=O)C(C)C)c2ccccc2S1(=O)=O,i,nt,nt,nt,nt
CCCC(=O)Nc1cc(-c2nc3ncccc3o2)ccc1C,3.2µM,i,i,i,24µM
COC(=O)c1sccc1-c1ccc(C(N)=O)o1,nt,i,i,i,nt
Cc1ccc(C)c(N(CC(=O)Nc2ccc(-c3nc4ccc(C)cc4s3)cc2)S(C)(=O)=O)c1,10µM,i,i,i,31µM
COc1cccc(C2C(C(=O)Nc3nc4ccccc4s3)=C(C)NC3=C2C(=O)CC(C)(C)C3)c1OC (stereo not given),i,i,i,i,8.6µM
CCCCNc1c(-c2ccc(-c3ccc(OC)cc3)c(OC)c2)nc2ccccn12,i,nt,i,i,nt
FC(F)(F)c1cc(-c2ccc(Cl)cc2)nc2ncnn12,2.8µM,i,i,i,17µM
COC(=O)CSc1c(-c2ccccc2)c2cc(Cl)ccc2[nH]c1=O,i,i,i,i,nt
Fc1ccc(-c2cnc(-c3cccs3)o2)cc1,6.3µM,i,i,i,5.4µM
Fc1ccc(-c2cc3nc(-c4ccccc4)cc(N4CCOCC4)n3n2)cc1,3.5µM,i,i,i,34µM
Cc1ccc(NC(=O)Cc2nnc(SCC(=O)Nc3ccc(N4CCOCC4)cc3)n2C)cc1,nt,i,i,i,nt
COC(=O)c1sc(-c2ccccc2)cc1NC(C)=O,i,i,i,i,nt
SMILES,ClpP mod,GALK inhibitor,Eya2 phos inh,USP2a block,ClpP inh valid
O=C(CN1CCC(n2nnc3ccccc32)CC1)Nc1ccc2c(c1)CCC2,i,i,i,i,nt
O=C(NCc1ccco1)c1ccc(Cn2c(SCc3ccccc3F)nc3cccnc32)cc1,i,nt,nt,nt,nt
CCCc1cc(=O)n2c(nc3ccccc32)[nH]1,7.1µM,i,i,i,14µM
COc1ccccc1N(CC(=O)Nc1ccc2c(c1)OCCO2)S(=O)(=O)c1ccc(C)cc1,5µM,i,?,i,i
CCN(CC)c1nc(N)c2c(N)n(-c3ccccc3C)c(=S)c(C#N)c2c1C#N,i,i,i,i,nt
Cc1ccc(S(=O)(=O)N(C)c2ccc(OCC(=O)OCc3cccc(Br)c3)cc2)cc1,i,nt,nt,nt,nt
O=C(Nc1ccccc1)c1ccc(CN2CCC(Cc3ccccc3)CC2)cc1,i,nt,nt,nt,nt
CCCCN(C)C(=S)Nc1ccc2nc(N3CCN(CC)CC3)cc(C)c2c1,i,i,i,i,nt
COc1ccc(Oc2nc3c(c(=O)n(C)c(=O)n3C)n2Cc2cccc(OC)c2)cc1,i,i,i,i,nt
CCOC(=O)N1CCC(NCCNC(=O)c2cccs2)CC1,i,i,i,i,nt
COc1ccc(C(=O)n2cc(C(=O)c3cc(C)ccc3O)cn2)cc1OC,i,i,i,i,i
CCOc1ccc(NC(=O)c2cc3cc4ccc(OC)cc4nc3o2)cc1,i,i,i,i,27µM
COCc1nnc(NC(=O)c2cc(Cl)ccc2OC)s1,i,i,i,i,nt
COc1ccc([N+](=O)[O-])cc1NC(=O)C(C)OC(=O)C1CC(=O)N(Cc2ccco2)C1 (stereo not given),?,nt,i,i,nt
CCc1ccc(N(C(=O)c2csnn2)C(C(=O)NC2CCCC2)c2cccnc2)cc1 (stereo not given),i,i,i,i,nt
O=C(O)c1ccccc1NC(c1ccccc1)c1ccc2cccnc2c1O (stereo not given),i,nt,nt,nt,?
COc1ccc(N2CCN(c3nc4ccc(C(=O)c5ccccc5)cc4n4cnnc34)CC2)cc1,i,nt,nt,nt,nt
O=C(Nc1ccc(F)cc1)c1sc2cc(C(F)(F)F)cnc2c1-c1cccs1,i,i,i,i,i
CCC(=O)Nc1ccc(-c2nnc(-c3ccccc3)o2)cc1,2.8µM,i,i,i,7.7µM
COc1cc2cc(CN(Cc3nnnn3C3CCCC3)C3CCCC3)c(=O)[nH]c2cc1OC,nt,i,i,i,nt
Cc1ccc(-c2cn3c(n2)sc2cc(C(=O)NCc4cccs4)ccc23)cc1,7.1µM,nt,nt,nt,27µM
CC(C)CCNC(=O)c1cc(-c2ccco2)nc2ccccc12,4µM,i,i,i,6.9µM
c1nc2n(n1)C1=C(CCCC1)C1(CCCCC1)N2,10µM,i,i,i,i
O=C(NN=C1CCCC1)c1[nH]c2ccc(Br)cc2c1-c1ccccc1,nt,i,?,i,nt
Cc1ccc(-c2cc3nc(-c4ccccc4)cc(N4CCC5(CC4)OCCO5)n3n2)cc1,7.1µM,i,i,i,i
SMILES,ClpP mod,GALK inhibitor,Eya2 phos inh,USP2a block,ClpP inh valid
COc1ccccc1NC(=O)Cn1cnc2c(cnn2-c2ccc(C)c(C)c2)c1=O,i,i,i,i,i
CC1(C(=O)N(CC(=O)NC2CCCC2)Cc2ccco2)CC(=O)N=C2C=CC=CN21 (stereo not given),3.2µM,i,i,i,17µM
NC(=O)CC(NC(=O)c1ccccc1)c1ccc(NCCCN2CCCC2=O)c([N+](=O)[O-])c1 (stereo not given),i,nt,i,i,nt
O=S(=O)(Nc1nccs1)c1ccc(Nc2nnc(-c3ccccc3)c3ccccc23)cc1,i,i,i,i,nt
O=C(c1ccncc1)N1CCN(S(=O)(=O)c2cccc(Cl)c2)CC1,3.2µM,nt,i,i,i
O=C(O)CCC(=O)Nc1ccc(-c2nnc(-c3ccco3)o2)cc1,i,i,i,i,nt
Cc1cccc(-c2cc3nc(-c4ccccc4)cc(N4CCC5(CC4)OCCO5)n3n2)c1,3.2µM,i,i,i,24µM
CCOc1ccc(CNC(=O)c2cc3oc4ccccc4c3n2C)cc1,6.3µM,i,i,i,i
